# Source: PubChem BioAssay (EPA / NIEHS)
# Where “and” joins values, the source holds several entries; their conditions need not be identical. Equal entries are not always repeated. Where a structure was tested more than once in an assay, its records may differ in their call. Calls of active or inactive are those of the source. The calls were made as follows: active = hit-call score of the fitted dose curve at least 0.9, where 1 is the maximum; inactive = score below 0.9.
# Key:
# [1] = read-out: Interferon-gamma inducible Protein 10 (IP10), CXCL10 (gene 3627); assay: BSK_hDFCGF_IP10: BioMAP Diversity Plus: hDFCGF Assay for Interferon-gamma inducible Protein 10 (IP10) Biomarker Activity (AID 2283053); conditions: primary human foreskin fibroblasts; actives raise or lower the signal
# Summary of the method: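 Human foreskin fibroblast primary cells (hDFCGF system) were dosed with chemical and assayed at 24 h; IP-10 measured by ELISA. Activity fitted bidirectionally relative to DMSO negative control as baseline.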
# [2] = read-out: Urokinase-type plasminogen activator receptor (uPAR), PLAUR (gene 5329); assay: BSK_CASM3C_uPAR: BioMAP Diversity Plus: CASM3C Assay for Urokinase-type plasminogen activator receptor (uPAR) Biomarker Activity (AID 2283054); conditions: primary human coronary artery smooth muscle cells; actives raise or lower the signal;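 also: cell-surface uPAR protein level quantified by ELISA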
# [3] = read-out: Vascular cell adhesion molecule 1 (VCAM1), VCAM1 (gene 7412); assay: BSK_CASM3C_VCAM1: BioMAP Diversity Plus: CASM3C Assay for Vascular cell adhesion molecule 1 (VCAM1) Biomarker Activity (AID 2283055); conditions: primary human coronary artery smooth muscle cells; actives raise or lower the signal;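 also: VCAM-1 protein level quantified by ELISA on the cells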
# [4] = read-out: Collagen III, COL3A1 (gene 1281); assay: BSK_hDFCGF_CollagenIII: BioMAP Diversity Plus: hDFCGF Assay for Collagen III Biomarker Activity (AID 2283056); conditions: primary human foreskin fibroblasts; actives raise or lower the signal
# Summary of the method: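 Response relative to DMSO, fitted in both directions, reflects ELISA-measured collagen III in human primary skin fibroblasts 24 h after compound addition.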
# [5] = read-out: Epidermal growth factor receptor (EGFR), EGFR (gene 1956); assay: BSK_hDFCGF_EGFR: BioMAP Diversity Plus: hDFCGF Assay for Epidermal growth factor receptor (EGFR) Biomarker Activity (AID 2283057); conditions: primary human foreskin fibroblasts; actives raise or lower the signal
# Summary of the method: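 Primary human foreskin fibroblasts were exposed to compound for 24 h, after which cell-surface EGFR was quantified by ELISA. Activity was fitted bidirectionally against the DMSO negative control as baseline.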
# [6] = read-out: Interleukin-8 (IL8), CXCL8 (gene 3576); assay: BSK_hDFCGF_IL8: BioMAP Diversity Plus: hDFCGF Assay for Interleukin-8 (IL8) Biomarker Activity (AID 2283058); conditions: primary human foreskin fibroblasts; actives raise or lower the signal
# Summary of the method: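 Fibroblast monolayers (human foreskin, hDFCGF) received test chemical for 24 h before ELISA detection of IL-8; either increases or decreases relative to DMSO count as activity.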
# [7] = BSK_hDFCGF_Proliferation: Cell Proliferation Assessment in the BioMAP Diversity Plus: hDFCGF Assay (AID 2283059); conditions: primary human foreskin fibroblasts;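 also: curves fitted for both rise and fall of signal versus DMSO baseline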
# Summary of the method: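 Primary human foreskin fibroblasts, sub-confluent; […]; 10% TCA fix, 0.1% SRB stain, A560 total protein. Gain/loss fitted bidirectionally vs DMSO control.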
# [8] = read-out: Macrophage colony-stimulating factor (MCSF), CSF1 (gene 1435); assay: BSK_hDFCGF_MCSF: BioMAP Diversity Plus: hDFCGF Assay for Macrophage colony-stimulating factor (MCSF) Biomarker Activity (AID 2283060); conditions: primary human foreskin fibroblasts; actives raise or lower the signal
# Summary of the method: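 fibroblasts (human foreskin, primary), 24 h post-dose; M-CSF by ELISA; bidirectional fit, DMSO = baseline.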
# [9] = BSK_hDFCGF_SRB: Viability Assessment in the BioMAP Diversity Plus: hDFCGF Assay (AID 2283061); conditions: primary human foreskin fibroblasts;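 also: cells exposed to compound for 24 h before the read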
# Summary of the method: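 SRB-based viability read on primary human skin fibroblasts at 24 h: TCA fixation, 0.1% dye, 560 nm. Gain or loss of signal is fitted against the DMSO negative control.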
# [10] = read-out: TIMP metallopeptidase inhibitor 1 (TIMP1), TIMP1 (gene 7076); assay: BSK_hDFCGF_TIMP1: BioMAP Diversity Plus: hDFCGF Assay for TIMP metallopeptidase inhibitor 1 (TIMP1) Biomarker Activity (AID 2283062); conditions: primary human foreskin fibroblasts; actives raise or lower the signal
# Summary of the method: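 Bidirectional curve fitting against DMSO baseline yielded this endpoint, based on ELISA detection of TIMP-1 in primary human foreskin fibroblasts exposed to compound for 24 h.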
# [11] = read-out: Monokine induced gamma interferon (MIG), CXCL9 (gene 4283); assay: BSK_hDFCGF_MIG: BioMAP Diversity Plus: hDFCGF Assay for Monokine induced gamma interferon (MIG) Biomarker Activity (AID 2283063); conditions: primary human foreskin fibroblasts; actives raise or lower the signal
# Summary of the method: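 Endpoint derived by bidirectional fitting relative to DMSO; MIG quantified via ELISA in primary human foreskin fibroblasts harvested 24 h after dosing.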
# [12] = read-out: Matrix Metallopeptidase 1 (MMP1), MMP1 (gene 4312); assay: BSK_hDFCGF_MMP1: BioMAP Diversity Plus: hDFCGF Assay for Matrix Metallopeptidase 1 (MMP1) Biomarker Activity (AID 2283064); conditions: primary human foreskin fibroblasts; actives raise or lower the signal
# Summary of the method: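 hDFCGF primary fibroblasts (human foreskin); chemical added; 24 h; MMP1 by ELISA; bidirectional fit vs DMSO.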
# [13] = read-out: Vascular cell adhesion molecule 1 (VCAM1), VCAM1 (gene 7412); assay: BSK_hDFCGF_VCAM1: BioMAP Diversity Plus: hDFCGF Assay for Vascular cell adhesion molecule 1 (VCAM1) Biomarker Activity (AID 2283065); conditions: primary human foreskin fibroblasts; actives raise or lower the signal;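 as to AC50: VCAM-1 protein level quantified by ELISA after 24 h chemical exposure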
# Summary of the method: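 Measured after 24 h chemical treatment of primary human skin fibroblasts, VCAM-1 was detected by ELISA and concentration-response analysed in both directions versus DMSO vehicle.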
# [14] = read-out: Plasminogen activator inhibitor-1 (PAI1), SERPINE1 (gene 5054); assay: BSK_hDFCGF_PAI1: BioMAP Diversity Plus: hDFCGF Assay for Plasminogen activator inhibitor-1 (PAI1) Biomarker Activity (AID 2283066); conditions: primary human foreskin fibroblasts; actives raise or lower the signal
# Summary of the method: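 Human foreskin fibroblasts in the hDFCGF system were dosed with compound for 24 h; PAI-1 was quantified by ELISA. Bidirectional curve fitting used DMSO as negative control and baseline.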
# [15] = read-out: Interferon-gamma inducible Protein 10 (IP10), CXCL10 (gene 3627); assay: BSK_KF3CT_IP10: BioMAP Diversity Plus: KF3CT Assay for Interferon-gamma inducible Protein 10 (IP10) Biomarker Activity (AID 2283068); conditions: primary human keratinocytes with fibroblasts; actives raise or lower the signal
# Summary of the method: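 In a primary skin co-culture of keratinocytes and fibroblasts, IP-10 is quantified by ELISA at 24 h after dosing. SRB staining of parallel wells monitors overt toxicity. Curves are fitted both directions against DMSO.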
# [16] = BSK_KF3CT_SRB: Viability Assessment in the BioMAP Diversity Plus: KF3CT Assay (AID 2283069); conditions: primary human keratinocytes with fibroblasts;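 also: total protein by sulforhodamine B staining as a cytotoxicity measure; fitted for both signal gain and loss against DMSO baseline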
# Summary of the method: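 Keratinocytes co-cultured with foreskin fibroblasts (human primary); chemical added, 24 h; fix 10% TCA, stain 0.1% SRB, A560. Bidirectional fit vs DMSO.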
# [17] = read-out: Interleukin-1 alpha (IL1a), IL1A (gene 3552); assay: BSK_KF3CT_IL1a: BioMAP Diversity Plus: KF3CT Assay for Interleukin-1 alpha (IL1a) Biomarker Activity (AID 2283070); conditions: primary human keratinocytes with fibroblasts; actives raise or lower the signal
# Summary of the method: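 Chemicals were dosed onto co-cultured human keratinocytes and foreskin fibroblasts, IL-1a was quantified by ELISA at 24 h, and activity was fitted in both directions relative to DMSO controls.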
# [18] = read-out: TIMP metallopeptidase inhibitor 2 (TIMP2), TIMP2 (gene 7077); assay: BSK_KF3CT_TIMP2: BioMAP Diversity Plus: KF3CT Assay for TIMP metallopeptidase inhibitor 2 (TIMP2) Biomarker Activity (AID 2283071); conditions: primary human keratinocytes with fibroblasts; actives raise or lower the signal
# Summary of the method: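 Human primary keratinocyte/foreskin fibroblast co-culture dosed with chemical and sampled at 24 h. TIMP-2 levels quantified by ELISA; bidirectional fitting against DMSO negative control as baseline.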
# [19] = read-out: Intercellular Adhesion Molecule 1 (ICAM1), ICAM1 (gene 3383); assay: BSK_KF3CT_ICAM1: BioMAP Diversity Plus: KF3CT Assay for Intercellular Adhesion Molecule 1 (ICAM1) Biomarker Activity (AID 2283067); conditions: primary human keratinocytes with fibroblasts; actives raise or lower the signal
# Summary of the method: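 Bidirectional curve fitting against a DMSO baseline was applied to ICAM-1 ELISA signal from primary human skin co-cultures harvested 24 h after treatment, with SRB staining of parallel wells for overt cytotoxicity.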
# [20] = read-out: Transforming growth factor beta 1 (TGFb1), TGFB1 (gene 7040); assay: BSK_KF3CT_TGFb1: BioMAP Diversity Plus: KF3CT Assay for Transforming growth factor beta 1 (TGFb1) Biomarker Activity (AID 2283072); conditions: primary human keratinocytes with fibroblasts; actives raise or lower the signal
# Summary of the method: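 Human keratinocyte plus foreskin fibroblast primary co-culture, dosed with chemical for 24 h. TGF-b1 quantified by ELISA. Activity fitted bidirectionally against DMSO negative control as baseline.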
compound,measurement,setting,value
CCCCCOC(=O)COc1cc(N2C(=O)C3=C(CCCC3)C2=O)c(F)cc1Cl,AC50,[1],17.9 µM (active)
same,outcome,[2],inactive
same,AC50,[3],5.55 µM (active)
same,AC50,[4],15.4 µM (active)
same,outcome,[5],inactive
same,outcome,[6],inactive
same,AC50,[7],22.7 µM (active)
same,AC50,[8],20 µM (active)
same,outcome,[9],inactive
same,outcome,[10],inactive
same,AC50,[11],4.64 µM (active)
same,outcome,[12],inactive
same,AC50,[13],14 µM (active)
same,outcome,[14],inactive
same,AC50,[15],31.9 µM (active)
same,outcome,[16],inactive
same,outcome,[17],inactive
same,AC50,[18],13.4 µM (active)
CCCOC(=O)NCCCN(C)C,outcome,[1],inactive
same,outcome,[2],inactive
same,outcome,[3],inactive
same,outcome,[4],inactive
same,outcome,[5],inactive
same,outcome,[6],inactive
same,outcome,[7],inactive
same,outcome,[8],inactive
same,outcome,[9],inactive
same,outcome,[10],inactive
same,outcome,[11],inactive
same,outcome,[12],inactive
same,outcome,[13],inactive
same,outcome,[14],inactive
same,outcome,[15],inactive
same,outcome,[16],inactive
same,outcome,[17],inactive
same,outcome,[18],inactive
CCNc1nc(N)nc(Cl)n1,outcome,[1],inactive
same,outcome,[2],inactive
same,outcome,[3],inactive
same,outcome,[4],inactive
same,outcome,[5],inactive
same,outcome,[6],inactive
same,outcome,[7],inactive
same,outcome,[8],inactive
same,outcome,[9],inactive
same,outcome,[10],inactive
same,outcome,[11],inactive
same,outcome,[12],inactive
same,outcome,[13],inactive
same,outcome,[14],inactive
same,outcome,[19],inactive
same,outcome,[15],inactive
same,outcome,[16],inactive
same,outcome,[17],inactive
same,outcome,[18],inactive
same,outcome,[20],inactive
CCC(O)=C1C(=O)CC(C(=O)O)CC1=O (stereo not given),outcome,[1],inactive
same,outcome,[2],inactive
same,outcome,[3],inactive
same,outcome,[4],inactive
same,outcome,[5],inactive
same,outcome,[6],inactive
same,outcome,[7],inactive
same,outcome,[8],inactive
same,outcome,[9],inactive
same,outcome,[10],inactive
same,outcome,[11],inactive
same,outcome,[12],inactive
same,outcome,[13],inactive
same,outcome,[14],inactive
same,outcome,[19],inactive
same,outcome,[15],inactive
same,outcome,[16],inactive
same,outcome,[17],inactive
same,outcome,[18],inactive
CSC(=O)c1cccc2nnsc12,outcome,[1],inactive
same,outcome,[2],inactive
same,outcome,[3],inactive
same,outcome,[4],inactive
same,outcome,[5],inactive
same,outcome,[6],inactive
same,outcome,[7],inactive
same,outcome,[8],inactive
same,outcome,[9],inactive
same,outcome,[10],inactive
same,outcome,[11],inactive
same,outcome,[12],inactive
same,outcome,[13],inactive
same,outcome,[14],inactive
same,outcome,[19],inactive
same,outcome,[15],inactive
same,outcome,[16],inactive
same,outcome,[17],inactive
same,outcome,[18],inactive
CC(C)(c1ccc(O)cc1)c1ccc(O)cc1,AC50,[1],14.4 µM (active)
same,outcome,[1],inactive
same,outcome,[2],inactive
same,outcome,[3],inactive
same,AC50,[4],6.87 µM (active) and 25.7 µM (active)
same,outcome,[4],inactive
same,outcome,[5],inactive
same,outcome,[6],inactive
same,AC50,[7],26.2 µM (active) [middle of 4 runs]
same,outcome,[8],inactive
same,outcome,[9],inactive
same,outcome,[10],inactive
same,outcome,[11],inactive
same,outcome,[12],inactive
same,AC50,[13],8.38 µM (active)
same,outcome,[13],inactive
same,outcome,[14],inactive
same,outcome,[15],inactive
same,outcome,[16],inactive
same,outcome,[17],inactive
same,outcome,[18],inactive
